Source: PMC5540273 (PLoS ONE, 2017)

Tests used:
Conditions in all cases: concentration: 1 μM, replicates: in singlicate; n = 1
[1] = system: NEK11
[2] = system: NEK1
[3] = system: NEK2
[4] = system: NEK3
[5] = system: NEK4
[6] = system: NEK5
[7] = system: NEK6
[8] = system: NEK7
[9] = system: NEK9
[10] = system: T1, NIK
T1 construct: gene MAP3K14

[11] = system: T2, NIM1
T2 construct: gene MGC42105

[12] = system: NLK
[13] = system: T3, OSR1
T3 construct: gene OXSR1

[14] = system: PAK1
[15] = system: PAK2
[16] = system: PAK3
[17] = system: PAK4
[18] = system: PAK6
[19] = system: PAK7
[20] = system: T4, PCTK1
T4 construct: gene CDK16
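Note: KINOMEscan kinase panel screen.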

Structure (SMILES)	%Inh [1] [%]	%Inh [2] [%]	%Inh [3] [%]	%Inh [4] [%]	%Inh [5] [%]	%Inh [6] [%]	%Inh [7] [%]	%Inh [8] [%]	%Inh [9] [%]	%Inh [10] [%]	%Inh [11] [%]	%Inh [12] [%]	%Inh [13] [%]	%Inh [14] [%]	%Inh [15] [%]	%Inh [16] [%]	%Inh [17] [%]	%Inh [18] [%]	%Inh [19] [%]	%Inh [20] [%]
O=C(NC1CCN(c2ccnc(Nc3ccc(F)cc3)n2)C1)c1cc2ccccc2s1 (stereo not drawn) [GSK1379716]	20	0	8	9	0	13	3	0	17	42	34	31	11	18	16	19	0	0	4	0
COc1cccc(NC(=O)NC2CCN(c3ccnc(Nc4cc(OC)c(OC)c(OC)c4)n3)C2)c1 (stereo not drawn) [GSK1379763]	0	65	21	33	5	100	16	52	40	6	15	63	0	0	0	0	0	16	0	6
CCn1c(-c2nonc2N)nc2c(C#CC(C)(C)O)nc(OC[C@H](N)c3ccccc3)cc21 [GSK943949]	0	0	0	3	0	0	14	0	0	72	0	7	0	0	0	27	94.6	97.9	98	0
COc1ccc(CNC(=O)NC2CCN(c3ccnc(Nc4ccc(F)cc4)n3)CC2)cc1 [GSK1379788]	2	0	0	12	0	13	0	0	0	12	8	0	0	0	0	6	0	0	2	0
CN(c1ccc(NC(=O)Nc2cc(C(F)(F)F)ccc2F)cc1)c1ccnc(Nc2ccc(S(N)(=O)=O)cc2)n1 [GW809893]	0	100	0	15	26	31	20	0	37	38	0	78	6	2	11	23	2	10	0	69
O=C(Nc1n[nH]c2nc(-c3ccc(O)cc3)ccc12)C1CC1 [SB-710363]	0	0	3	17	2	0	0	12	0	2	0	92.1	0	0	72	0	0	0	11	61
Cc1ccc(C(=O)N2CC[C@@H](O)C2)cc1-n1c(C)cc(OCc2ccc(F)cc2F)c(Br)c1=O	0	0	0	31	0	0	0	0	0	0	0	4	0	0	0	0	0	0	0	0
Cn1cc(-c2ccc3c(c2)CCN3C(=O)Cc2cccc(Cl)c2)c2c(N)ncnc21 [GSK2606590]	0	26	66	1	22	32	11	0	18	23	0	0	16	17	22	46	0	0	9	0
Cc1cccc(Nc2nc(N[C@H]3CCNC3)ncc2C(N)=O)c1.Cl [GSK2197149]	0	50	0	7	27	8	0	0	0	20	11	0	18	38	70	66	95.8	78	98	14
